# This is a sample that favours compounds with a hit; in the whole collection about 6.7% have one here.
# C diff growth: blocks growth of Clostridium difficile; Clostridium difficile clinical isolate growth, OD600, 24 h; active compounds read low; growth activity, negative = inhibition, % at 16 µg/mL (by protocol); 86,000 tested, 0.25% active; AID 1259249;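 active = mean growth activity at or below -80% and every replicate also at or below -80%; inconclusive = mean at or below -80% but some replicate above -80%; inactive = mean growth activity above -80%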;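 note: 0% = DMSO wells and -100% = levofloxacin 16 µg/mL wells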
# Pf Dd2 growth: P. falciparum Dd2 growth inhibition | activity change, % at 10 µM | 94,000 tested, 2.3% active | SYBR Green, 72 h; active compounds read low; in the data active = activity change below about -80%; inconclusive = no clear call, values can overlap the other calls
# Tcruzi prolif: T. cruzi proliferation inhibition | AID 624255 | T. cruzi beta-gal in NIH3T3, GalScreen luminescence, 90 h | 77,000 tested, 5.9% active | inhibition, % at 8.34 µM;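 active = mean inhibition above about 93%, with at least 55% of replicates each passing it, limit read from the data, passing the limit was not always enough; inconclusive = only one of those two conditions holds; inactive = neither condition holds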
# An asterisk follows results filed as active; ? = inconclusive; . = not tested or not shown; ! = a repeat was not active.
SMILES,C diff growth,Pf Dd2 growth,Tcruzi prolif
C[C@H]1CN([C@@H](C)CO)S(=O)(=O)c2ccc(Br)cc2O[C@H]1CN(C)Cc1ccccc1,-3.8,-33.7,77.4
COc1ccc(NC(=O)Nc2cccc3c2O[C@H](CN(C)Cc2ccc(C(=O)Nc4ccccc4N)cc2)[C@H](C)CN([C@H](C)CO)C3=O)cc1,6.8,-92.8*,73.6
C[C@H](CO)N1C[C@H](C)[C@H](CN(C)S(=O)(=O)c2ccc(Cl)cc2)OCc2ccccc2-c2ccccc2C1=O,0.8,-84.7*,66.7
C[C@H](CO)N1C[C@H](C)[C@H](CN(C)C(=O)[C@H](C)c2ccccc2)OCc2ccccc2-c2c(n(C)c3ccccc23)C1=O,5.4,-90.6*,.
CC(=O)N1[C@@H]2c3cccc(=O)n3C[C@@H]2[C@@H](CO)[C@@H]1C(=O)NCc1ccccc1,-3.2,18.5,.
C[C@@H]1CCCCO[C@H](CN(C)C(=O)C2CCCCC2)[C@@H](C)CN([C@@H](C)CO)C(=O)c2cc(NC(=O)c3ccccc3)ccc2O1,-8.1,-84.8*,54.5
CO[C@@H]1CN(C)C(=O)c2cc(NS(C)(=O)=O)ccc2OC[C@H](C)N(C(=O)C2CCC2)C[C@@H]1C,.,10.4,-4.5
COc1cccc(S(=O)(=O)N2CC[C@H]3[C@@H](CO)N(C)c4ccc(C#Cc5ccc(F)cc5)cc4[C@H]32)c1,-99.3*,-34.0,34.9
COc1ccc(S(=O)(=O)N(C)C[C@H]2Oc3ccc(NC(=O)C4CC4)cc3CC(=O)N([C@H](C)CO)C[C@@H]2C)cc1,-4.6,-24.7,11.3
C[C@@H]1CN([C@@H](C)CO)S(=O)(=O)c2ccc(C#CC3(O)CCCC3)cc2O[C@H]1CN(C)C(=O)c1ccccc1,-9.3,-86.1*,51.5
CC(C)(C)[S@@](=O)N1Cc2cc(C(=O)NCCN3CCCC3)nc(-c3cccc(-c4ccc(C#N)cc4)c3)c2[C@H]1CCO,.,-77.1,32.6
CO[C@H](CN(C)S(=O)(=O)c1cccc(Cl)c1)[C@@H](C)CN([C@@H](C)CO)S(=O)(=O)c1ccc(Cl)cc1,.,-14.3,90.7
COc1ccc(NC(=O)N(C)C[C@H]2OCCCC[C@@H](C)Oc3ccc(NS(=O)(=O)c4ccc(Cl)cc4)cc3C(=O)N([C@@H](C)CO)C[C@@H]2C)cc1,-2.8,-71.9,80.8
C[C@H](NC(=O)[C@@H]1[C@@H](CO)[C@@H]2Cn3c(ccc(-c4cccnc4)c3=O)[C@@H]2N1C)c1ccccc1,1.8,5.1,48.9
CCc1nc(N2[C@H](C#N)[C@H](c3ccccc3-c3ccccc3F)[C@@H]2CO)sc1C,0.9,-80.7*,.
CCCC#Cc1ccc([C@@H]2[C@H](CO)N3CCCCN(S(=O)(=O)Cc4ccccc4)C[C@@H]23)cc1,-89.7*,-84.0*,82.6
CN1C(=O)c2cc(NC(=O)C3CC3)ccc2OC[C@H]2O[C@@H](CC(=O)NCCN3CCCC3)CC[C@H]21,-3.3,1.2,4.4
COc1ccc(CN(C)C[C@H]2OCCCC[C@H](C)Oc3ccc(NC(=O)Nc4cccc5ccccc45)cc3C(=O)N([C@H](C)CO)C[C@@H]2C)cc1,-15.9,-43.8,114.4
O=C(C[C@@H]1CC[C@@H]2[C@H](COC[C@@H](O)CN2S(=O)(=O)c2ccc(F)cc2)O1)NCCN1CCCCC1,.,1.5,51.0
O=C(C[C@@H]1CC[C@H]2[C@@H](COC[C@@H](O)CN2C(=O)Nc2ccc(Cl)c(Cl)c2)O1)NCc1ccc(Cl)cc1,-90.5*,-5.4,51.1
O=C(c1ccccc1)N1[C@H](CO)[C@H](c2ccccc2)C12CN(CCC(F)(F)F)C2,11.4,-13.7,.
C[C@H]1CN([C@@H](C)CO)C(=O)c2cccc(NC(=O)C3CCOCC3)c2O[C@H]1CN(C)C(=O)Nc1ccc(C(F)(F)F)cc1,-2.6,13.3,67.2
CCCNC(=O)N[C@@H]1C=C[C@H](CC(=O)NCCc2ccccc2)O[C@@H]1CO,.,11.0,-62.6
CN1c2ccc(Br)cc2[C@@H]2[C@@H](CCN2S(=O)(=O)c2ccccc2F)[C@H]1CO,-3.7,4.2,58.3
N#C[C@@H]1[C@H](c2ccc(-c3cncnc3)cc2)[C@@H](CO)N1C(=O)Cc1ccccc1,-9.6,31.1,88.1
SMILES,C diff growth,Pf Dd2 growth,Tcruzi prolif
COc1ccc(S(=O)(=O)Nc2ccc3c(c2)C(=O)N([C@@H](C)CO)C[C@H](C)[C@H](CN(C)Cc2ccc(Cl)c(Cl)c2)OCCCC[C@@H](C)O3)cc1,.,-61.0,41.0
C[C@@H]1CN([C@@H](C)CO)C(=O)c2cc(NS(=O)(=O)c3ccc(Cl)cc3)ccc2O[C@H]1CN(C)S(=O)(=O)c1ccc(Cl)cc1,-8.5,-7.0,39.4
C[C@H](CO)N1C[C@H](C)[C@H](CN(C)S(=O)(=O)c2ccc(C#N)cc2)OCc2ccccc2-c2c(n(C)c3ccccc23)C1=O,.,-88.4*,90.2
CCCC(=O)Nc1ccc2c(c1)C(=O)N(C)C[C@@H](OC)[C@@H](C)CN(Cc1nccs1)[C@@H](C)CO2,.,-27.9,43.9
C[C@@H]1CN([C@H](C)CO)S(=O)(=O)c2ccc(C#Cc3ccc(F)cc3)cc2O[C@H]1CN(C)C,9.2,-5.0,-36.5
C[C@H](CO)N1C[C@H](C)[C@@H](CN(C)C(=O)C2CCCCC2)OCCCC[C@H](C)Oc2ccc(NC(=O)c3ccccc3)cc2C1=O,-4.9,43.9,50.8
CCc1cnc(N2[C@H](CO)[C@@H](c3ccc(C4=CCCC4)cc3)[C@@H]2C#N)s1,16.3,-9.0,83.0
Cc1cccc(-c2ccc(C3[C@@H]4CN(C(=O)Nc5ccc(F)cc5)C[C@H]3N4)cc2)c1 (some centres undefined),-91.1*!,-12.7,.
C[C@H](CO)N1C[C@H](C)[C@@H](CN(C)Cc2ccccc2)Oc2ncc(C#CC3(O)CCCC3)cc2C1=O,0.1,-45.5,11.2
O=S(=O)(c1ccc(F)cc1)N1C[C@@H]2[C@H](c3ccccc31)[C@@H](CO)N2Cc1ccc2c(c1)OCO2,4.0,-27.2,76.7
C[C@H](C(=O)N(C)C[C@@H]1OCc2ccccc2-c2c(n(C)c3ccccc23)C(=O)N([C@@H](C)CO)C[C@@H]1C)c1ccccc1,-5.9,-83.3*,.
O=C(c1cccc(F)c1)N1CCCCN2[C@H](CO)[C@H](c3ccc(-c4cncnc4)cc3)[C@@H]2C1,0.4,-1.1,75.1
C[C@H]1CN([C@@H](C)CO)C(=O)c2c(c3ccccc3n2C)-c2ccccc2CO[C@H]1CN(C)Cc1ccc(Oc2ccccc2)cc1,1.9,-83.5*,.
C[C@@H]1CCCCO[C@H](CN(C)C(=O)Nc2ccccc2)[C@@H](C)CN([C@H](C)CO)C(=O)c2cc(NC(=O)c3ccncc3)ccc2O1,-0.4,-11.0,17.9
Cc1ccccc1S(=O)(=O)N1C[C@@H]2N[C@H](C1)C2c1ccc(-c2ccc(C#N)cc2)cc1 (some centres undefined),8.4,-83.8*!,.
C[C@H]1CN([C@@H](C)CO)C(=O)c2cc(NC(=O)CCC(F)(F)F)ccc2O[C@@H]1CN(C)C(=O)Nc1ccc(F)cc1,4.7,11.7,13.0
OC[C@@H]1[C@@H](c2ccc(C#Cc3ccccc3F)cc2)[C@@H]2CN(Cc3cncnc3)CCCCN12,-8.8,-17.3,83.1
C/C=C/c1ccc([C@H]2[C@@H](CO)N(C(=O)CC)[C@@H]2CNC(=O)C2CC2)cc1,8.4,1.6,-14.2

# Source: PubChem
